# Reference: PubChem BioAssay AID1851 (National Center for Advancing Translational Sciences (NCATS), 2009)
# Among all 16,000 compounds or so, about 5,100 (32%) were called active. Not shown: some 25% with an inconclusive outcome. The call rests on the fitted dose curve; in most records, active means well fitted curve in the direction sought with a large enough effect; inconclusive means small, poorly fitted or top-dose-only effect, or effect the other way; inactive means no such curve, though single readings can be large or run the other way. The list shows a part of the results.
# Molecular target: Cytochrome P450 3A4 (Homo sapiens) (UniProt P08684)
# Sequence (P08684 whole entry, looked up): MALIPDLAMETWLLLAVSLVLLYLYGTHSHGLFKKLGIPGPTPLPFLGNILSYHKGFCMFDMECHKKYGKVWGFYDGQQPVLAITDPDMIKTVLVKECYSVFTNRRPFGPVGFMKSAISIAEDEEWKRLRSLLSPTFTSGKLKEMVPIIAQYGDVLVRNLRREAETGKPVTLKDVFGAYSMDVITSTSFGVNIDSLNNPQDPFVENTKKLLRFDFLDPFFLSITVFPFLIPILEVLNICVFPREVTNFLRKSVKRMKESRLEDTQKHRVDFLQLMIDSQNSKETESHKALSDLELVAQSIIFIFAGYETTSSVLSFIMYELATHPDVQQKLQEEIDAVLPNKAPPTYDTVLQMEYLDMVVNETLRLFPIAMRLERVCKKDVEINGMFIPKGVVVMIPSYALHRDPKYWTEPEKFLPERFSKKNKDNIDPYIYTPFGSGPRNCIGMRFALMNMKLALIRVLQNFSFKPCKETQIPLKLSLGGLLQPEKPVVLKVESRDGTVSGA
# Test: Cytochrome panel assay with activity outcomes
# Details: recombinant CYP, pro-luciferin dealkylation, luminescence, p450-cyp3a4; series mostly up to 57.1 µM
# On the % scale 0 is the no-effect control and ±100 the full control effect.
SMILES,"activity, negative = inhibition",AC50
O=C(O)CN1CCN(Cc2ccc(F)cc2Cl)C1=O,–,2.24 µM (active)
COc1ccc(-n2nnnc2/C=C\Nc2ccccc2C(=O)c2ccccc2)cc1,–,inactive
CCOc1ccc(S(=O)(=O)NCc2ccc(F)cc2)c2cccnc12,–,15.8 µM (active)
CCNC(=O)c1ccc(-n2nc(C)cc2-c2ccccc2)cc1,–,inactive
c1ccc(-c2csc3ncn4cnnc4c23)cc1,–,inactive
Cc1cccc(NC(=O)c2onc3c2CCCC3)c1C,–,inactive
CN1CCN(C(c2ccccc2)c2ccccc2)CC1,–,inactive
CN(Cc1ccco1)c1cc(-c2ccccc2Cl)ncn1,–,inactive
COCC(=O)Nc1c(I)c(C(=O)NC[C@@H](O)CO)c(I)c(C(=O)N(C)C[C@@H](O)CO)c1I,–,inactive
O=C(c1ccccc1)[C@H](Nc1ccc2ccccc2c1)c1ccccc1,–,3.16 µM (active)
CC(C)OC(=O)c1cc2c(OC[C@@H](O)CNC(C)(C)C)cccc2[nH]1,–,inactive
Cc1cccc(NC(=O)CSc2nc3ccccc3c3nc(CCc4c(C)n[nH]c4C)nn23)c1,–,3.55 µM (active)
Cc1ccc(-n2nnnc2-c2cnc3ccc(Cl)cc3c2-c2ccccc2)cc1,–,5.62 µM (active)
N=C1[C@@H](O)[C@]2(I)c3ccccc3N3C(=N)[C@H](O)[C@@H]4c5ccccc5N1[C@@H]4[C@@H]32,-8.09% [at 11.4 µM] (inactive),–
CCC(=O)O[C@@H]1[C@H](C)O[C@H](O[C@H]2[C@@H](N(C)C)[C@H](O)[C@@H](O[C@@H]3[C@@H](CC=O)C[C@@H](C)[C@@H](O)/C=C\C=C/C[C@@H](C)OC(=O)C[C@@H](OC(=O)CC)[C@H]3OC)O[C@H]2C)C[C@]1(C)O,–,inactive
Cc1cnc(CNc2ncncc2-c2ccccc2C)cn1,–,1 µM (active)
O=C(CCCCn1c(=O)c2ccccc2n(CC(=O)NC2CCCC2)c1=O)NC1CCCC1,–,5.01 µM (active)
Cc1ccc(-n2c3c(c(=O)[nH]c2=O)C(C(F)(F)F)(C(F)(F)F)NC(=O)N3)cc1,-3.33% [at 2.29 µM] (inactive),–
CCN1C(=O)[C@H]2[C@H]3[C@H](O)[C@H](O)C/C(=N/OCC(C)C)[C@H]3CC[C@@H]2C1=O,19.2% [at 11.4 µM] (inactive),–
Cc1cnc(CNc2ncnc3ccc(-c4ccoc4)cc23)cn1,–,15.8 µM (active)
COc1ccc(NC(=O)CCSc2cc(C)c3ccccc3n2)cc1,–,3.98 µM (active)
CC(=O)c1c(O)c(C)c(-c2ccccc2)n(-c2ccccc2)c1=O,–,inactive

SMILES,"activity, negative = inhibition",AC50
O=C(Nc1ccc(-c2csc(-c3ccccc3)n2)cc1)c1ccccc1Cl,–,inactive
N[C@@H](CO)C(=O)O,–,inactive
CCCS(=O)(=O)N1CCCC(C(=O)NCC2CCCO2)C1 (stereo not given),–,inactive
CCOC(=O)C(NC(C)=O)C(OC(C)=O)c1cccc(N(CCO)CCO)c1 (stereo not given),–,inactive
c1ccc(-c2nc(NCCCn3ccnc3)c3oc4ccccc4c3n2)cc1,–,1 µM (active)
CC(=O)Nc1ccnc(-c2cccnc2)n1,–,inactive
S=C(NCc1ccco1)N1CCN(C(c2ccccc2)c2ccccc2)CC1,–,12.6 µM (active)
Cn1c(=S)c2[nH]c(SCCN3CCCC3)nc2n(C)c1=O,-16% [at 11.4 µM] (inactive),–
CCNC(=O)CC1C(=O)N(c2ccc(F)cc2)C(=O)N1CCc1ccc(OC)cc1 (stereo not given),–,7.08 µM (active)
CCN(CC)c1cc(C)c2cc(NC(=O)CNC(C)=O)ccc2n1,-3.72% [at 11.4 µM] (inactive),–
CCn1c(SCC(=O)N2CCN(S(=O)(=O)c3ccccc3)CC2)nnc1-c1cccs1,–,1.12 µM (active)
O=C1CS/C(=C\[N+](=O)[O-])N1c1ccc(OC(F)(F)F)cc1,–,inactive
O=C(NC1(C(F)(F)F)C(=O)Nc2c1c(=O)[nH]c(=O)n2-c1ccc(F)cc1)c1cccnc1 (stereo not given),–,inactive
Cc1noc(C)c1C(=O)N1CCC[C@@]2(CCN(C(=O)Nc3cccc(F)c3)C2)C1,–,5.01 µM (active)
CN(C)CCC=C1c2ccccc2C=Cc2ccccc21,–,inactive
Cc1nnc(C)n1/N=C/c1cccs1,–,inactive
Cc1cc(C)c(NC(=O)CS(=O)CC(=O)NCCCc2ccccc2)c(C)c1 (stereo not given),–,3.55 µM (active)
CC(C)=CCC/C(C)=C/CO/N=C1/C[C@@H](O)[C@@H](O)[C@@H]2[C@@H]3C(=O)N(Cc4ccc5c(c4)OCO5)C(=O)[C@H]3CC[C@H]12,–,1.58 µM (active)
Cc1ccc(C(=O)NNC(=O)CSc2nnc3c(n2)[nH]c2ccc(F)cc23)cc1,–,1.58 µM (active)
Cc1nc2nc(SCC(=O)NCc3ccco3)nn2c(C)c1Cc1c(F)cccc1Cl,–,10 µM (active)
COc1ccccc1Cn1nnc2c(=O)[nH]c(C3CCN(C(=O)c4ccc(C)cc4)CC3)nc21,–,1.58 µM (active)
O=C(Nc1nnc(-c2ccc(Cl)cc2)o1)Nc1ccccc1Cl,-3.31% [at 2.29 µM] (inactive),–

SMILES,"activity, negative = inhibition",AC50
CCn1c(SCC(=O)Nc2sc3c(c2C(N)=O)CCC(C)C3)nnc1-c1ccco1 (stereo not given),–,7.08 µM (active)
COc1cc(C)nc(N2CCCC(C(=O)Nc3cc(Cl)ccc3OC)C2)n1 (stereo not given),–,7.08 µM (active)
Cc1cccc(CNc2ncncc2-c2ccccc2C)c1,–,0.398 µM (active)
CCc1ccc(N(C(=O)c2snc(C(N)=O)c2N)C(C(=O)NCCC(C)C)c2c[nH]c3ccccc23)cc1 (stereo not given),–,3.98 µM (active)
c1cncc(-c2nccc(NCc3cccs3)n2)c1,–,1 µM (active)
Cc1noc(NS(=O)(=O)c2ccc(NC(=O)CC34CC5CC(CC(Br)(C5)C3)C4)cc2)c1C,–,6.31 µM (active)
O=S(=O)(c1ccccc1)N1CCC2(CCCN(c3cccc(-c4ccccc4)c3)C2)CC1,–,3.98 µM (active)
COc1ccccc1CCn1c(=O)c(CCc2ccccc2)nc2cncnc21,–,3.16 µM (active)
O=C(Nc1cccc(Cl)c1)N1CCN2C(=O)c3ccccc3C12c1ccccc1 (stereo not given),-22.9% [at 2.29 µM] (inactive),–
CC1=CC(C)(C)N(C)C(=O)N1c1ccc(Cl)cc1,-0.338% [at 2.29 µM] (inactive),–
CCCn1c(N)c(C(=O)CSc2nc(C)cs2)c(=O)n(C)c1=O,–,6.31 µM (active)
CC(C)(CS)C(=O)N1CCC[C@H]1C(=O)O,3.01% [at 25.6 µM] (inactive),–
CC(=O)N(CC(=O)O)c1ccccc1C(=O)O,–,inactive
CCON=C1C(C)(C)C(C)(C)C(C)(C)C1(C)C,-9.31% [at 11.4 µM] (inactive),–
FC(F)(F)c1ccccc1-c1nc(NCc2cccnc2)c2ccccc2n1,–,2 µM (active)
CC(C)Cn1c(-c2nn(C)cc2Cl)n[nH]c1=S,–,inactive
COc1cccc(NC(=O)COC(=O)c2nc3nccc(C)n3n2)c1,–,inactive
C[C@@]1(C(NC(=O)c2ccc(-c3ccccc3)cc2)c2ccc(Cl)cc2)C[C@H]1C1CCCCC1 (stereo not given in full),–,inactive
Cc1onc(C(=O)/C=C/N(C)C)c1C(=O)Nc1nccs1,–,inactive
CCC/C=C(\CCC)C(NC(=O)Oc1ccc(F)cc1)c1ccc(C(=O)OC)cc1 (stereo not given),–,inactive
Nc1nc(NCCc2ccc(O)cc2)nc2nc(-c3ccco3)nn12,–,15.8 µM (active)
